We go through 37 compounds from PubChem BioAssay AID624337 (National Center for Advancing Translational Sciences (NCATS), 2012).

Molecules are shown by their SMILES. Results filed as inconclusive are left out. Active and inactive are the calls of the source. Calls come from the whole dose curve; as a rule, active = well fitted curve in the direction sought with a large enough effect; inconclusive = small, poorly fitted or top-dose-only effect; inactive = flat fitted curve, though single readings scatter.

This assay can be described thus: Quantitative high throughput screen for delayed death inhibitors of the malarial parasite plastid: Hit Validation with Dd2 at 96hr using Flow Cytometry. The note with it: P. falciparum Dd2 growth; parasitemia, lower = inhibition: at 50 µM (top of the series). From the text:
The goal of this screen is to discover new antimalarial compounds that act by inhibiting the development of the apicoplast organelle in the malarial parasite Plasmodium falciparum. Some antibiotics, such as azithromycin and tetracycline, are known to interfere with the apicoplast translational machinery, and have a potent antimalarial effect. […] We developed a cell-based quantitative high throughput screen that leverages this "delayed death" phenotype to enrich for compounds that target the apicoplast. To detect small molecules that cause the delayed death phenotype, erythrocytes infected with firefly luciferase-expressing parasites were incubated with compounds for either one or two generations, corresponding to 48 and 96 hours, respectively. Growth inhibition was detected by a decrease in luciferase activity. Compounds that inhibited parasite growth in the second generation at least five-fold more potently than in the first generation were defined as delayed death inducing. These compounds were selected for confirmatory screening using a flow cytometry based assay. This hit validation assay used the Dd2 cell line and measured at 96 hours. NIH Molecular Libraries Probe Production Network [MLPCN] NIH Chemical Genomics Center [NCGC] MLPCN Grant: R21 NS059500 Assay Provider: David Fidock and Eric Ekland, Columbia University
Test compounds were diluted in 20 microliters of complete media (RPMI 1640 with 0.5% w/v Albumax (GIBCO), 24 mM sodium bicarbonate (Sigma) and 10 ug/mL gentamycin (Gibco)) in clear 384-well plates (Greiner). All liquid handling was conducted using a Bio Tek Precision 2000 pipetting system. Twenty microliters of infected erythrocytes, 0.2% parasitemia (for 48 hour time points) or 0.1% parasitemia (for 96 hour time points) were added to the compound dilutions (1% hematocrit, final concentration; 40 microliters, total culture volume). The assay plates were incubated for 48 hours, or 96 hours, at 37 masculine C in a humidified chamber (Billups- Rothenberg, Del Mar, CA, USA), gassed with 5%CO2/5%O2/ 90%N2. After two generations (96 hours), 5 microliters of culture were harvested and transferred to a second 384 well plate for fluorescent staining. Samples were stained with 30 microliters of 2 x SYBR Green I (Invitrogen) and 150nM MitoTracker Deep Red (Invitrogen) diluted in 0.9% NaCl, 0.2% dextrose (Baxter) supplemented with 2.5% Fetal Calf Serum (Gibco) (saline/FCS). Mature erythrocytes lack nuclei and mitochondria, therefore only parasitized erythrocytes retain the SYBR Green I and MitoTracker Deep Red. After 30 minutes at 37 masculine C, the stained cells were diluted in an additional 60 microliters of saline/FCS. The samples were harvested directly from the 384 well plate using a Hypercyt High Capacity Flow Platform (Intellicyt) paired with a C6 Flow Cytometer (Accuri). The flow cytometry files were analyzed using FlowJo software (FlowJo).
Background: In flow cytometry, cells or beads pass a laser one at a time.
Take `CCOC(=O)c1ccc2c(c1)n(CC)c(/C=C/N(C)c1ccccc1)[n+]2CC`: the Potency was 0.185 µM (active).
On the same count and under the same terms, in the case of `Cc1ccc(-n2c(-c3ccc(Cl)cc3)c[n+]3c2CCC3)cc1` it was 0.0825 µM (active).
On to `COCCNC(=O)c1cccc(OC2CCN(Cc3cccc(SC)c3)CC2)c1`, for which the “parasitemia, lower = inhibition” value is 1.86 (inactive).
As to `COc1ccc(C(=O)N2CCN(S(=O)(=O)c3ccc(C)cc3C)CC2)cc1OC`, the Potency was 29.7 µM (active).
On the same count and under the same terms, in the case of `CCC(=O)OC1C(N(C)C)CC(C)O[C@H]1O[C@H]1[C@H](C)[C@@H](O[C@H]2CC(OC)[C@@H](O)C(C)O2)[C@H](C)C(=O)O[C@@H](CC)[C@](C)(O)[C@@H](O)[C@H](C)C(=O)[C@@H](C)C[C@]1(C)O` (some centres not stated) it was 4.56 µM (active); in that of `CCCCN(CCCNC(=O)C1CCN(C(=O)c2cc3sccc3n2C)CC1)Cc1ccccc1`, 0.389 µM (active).
As to `COc1ccc(NC(=S)N2CCC(Cc3ccccc3)CC2)cc1OC`, the parasitemia, lower = inhibition is 0.714 (active).
For `Cc1sc2nc[nH]c(=O)c2c1-c1ccc(Cl)cc1`, the Potency was 9.78 µM (active).
Still for that read-out and setting: under `CC(=O)NC[C@@H]1CN(c2ccc(N3CCOCC3)c(F)c2)C(=O)O1` stands 18 µM (active); under `COc1cccc(CN2CCN(c3nc4nonc4nc3N3CCCCC3)CC2=O)c1`, 5.78 µM (active).
As to `CCOc1ccc(C(=O)Nc2ccc(N3CCN(C)CC3)cc2)cc1`, the parasitemia, lower = inhibition is 0.471 (active).
Consider `COc1ccc2cc3cc(C(=O)Nc4ccc5c(c4)OCO5)oc3nc2c1`, for which the Potency was 24.9 µM (active).
Same read-out and setting: in the case of `CO[C@@H]1[C@@H](OC2OC(C)C(OC3CC(C)(O)C(OC(=O)CC(C)C)C(C)O3)C(N(C)C)C2O)[C@@H](CC=O)C[C@@H](C)C(=O)/C=C\C2O[C@H]2C[C@@H](C)OC(=O)C[C@H]1OC(C)=O` (some centres not stated) it was 0.0981 µM (active); in that of `CCCCOc1ccc(N2C(N)=NC(N)=NC23CCCCC3)cc1`, 4.34 µM (active); in that of `COc1ccc2c(ccc[n+]2CC(=O)c2ccccc2)c1`, 5.18 µM (active).
Still for that read-out and setting: under `Cc1ccc(CN2CCC(n3nccc3NC(=O)c3ccccc3C)CC2)o1` stands 12.8 µM (active); under `COc1ccccc1N1CCN(CCC(=O)Nc2ccc(F)cc2)CC1`, 8.91 µM (active); under `O=C(CSc1ccc(-c2cccnc2)nn1)Nc1ccccc1C(F)(F)F`, 6.51 µM (active).
Consider `CN(C)c1ccc(CN(C(=O)c2ccccc2Br)C2CCS(=O)(=O)C2)cc1` (configuration not stated), for which the Potency is 29.1 µM (active).
Still for that read-out and setting: in the case of `O=C(Nc1ccccc1N1CCOCC1)c1cccc(S(=O)(=O)N2CCOCC2)c1` it was 10.6 µM (active).
For `CCCc1c(CC)c(=N)c2ccccc2n1C`, the Potency is 0.113 µM (active).
On the same count and under the same terms, in the case of `CCCCN(CCCNC(=O)c1ccc(CS(=O)(=O)c2ccc(OC)cc2)o1)Cc1ccccc1` it was 1.66 µM (active).
Regarding `Clc1ccc(-c2c[n+](Cc3ccc(Cl)cc3Cl)c3n2CCCCC3)cc1`, the Potency was 0.244 µM (active).
Still for that read-out and setting: under `CCOc1ccc(S(=O)(=O)Nc2cc(S(=O)(=O)N(CC)CC)ccc2N2CCCC2)cc1` stands 13.9 µM (active); under `CC(C)C(=O)NCCSc1c[nH]c2ccccc12`, 5.01 µM (active); under `N#Cc1cccc(NC(=O)Cn2c3[n+](c4ccc(C(F)(F)F)cc42)CCCCC3)c1`, 0.424 µM (active).
In the case of `COc1ccc(Nc2nnc(-c3ccc(C)cc3)c3ccccc23)cc1C(=O)N1CCCCC1`, the Potency is 25.7 µM (active).
The same measure, in the same setting: under `Cc1ccc(S(=O)(=O)Nc2ccc(C(=O)Nc3ccncc3)cc2)cc1` stands 14 µM (active).
As for `O=C(CNC(=O)C1CCCCC1)OC(C(=O)c1ccccc1)c1ccccc1` (configuration not stated), the parasitemia, lower = inhibition was 0.991 (active).
`Cc1c(F)c(N2CCNC(C)C2)cc2c1c(=O)c(C(=O)O)cn2C1CC1` (configuration not stated): the Potency was 0.479 µM (active).
The same measure, in the same setting: in the case of `O=C(c1ccc([N+](=O)[O-])cc1)n1nc(-c2ccccc2)nc1NCc1ccc(F)cc1` it was 24.6 µM (active); in that of `CCOc1ccc(NC(=O)C[n+]2ccc(N(C)C)cc2)cc1`, 0.121 µM (active); in that of `Brc1cccc(OCCCCN2CCCCC2)c1`, 2.79 µM (active).
As for `CC1=Nc2cc(C(=O)N3CCCC3)ccc2Sc2ccc(C)cc21`, the parasitemia, lower = inhibition is 0.0412 (active).
Consider `CCc1nc(SCC(=O)Nc2ccc(N(C)C)cc2)n[nH]1`, for which the Potency was 15.1 µM (active).
The same measure, in the same setting: in the case of `c1csc(CNc2ncnc3nc[nH]c23)c1` it was 31.3 µM (active); in that of `COc1ccc(CNC(=O)C2CCC(CNS(=O)(=O)c3cccc4cccnc34)CC2)cc1` (configuration not stated), 38.9 µM (active).
